Compounds with a hit are over-represented: about 2% of the library has one in this group of screens.
LYPLA1 inh: blocks human lysophospholipase 1, a PME1 counter-screen; inhibition, % at 5.9 µM; O75608; 320,000 compounds, 0.16% hits; recombinant LYPLA1, FP-Rh probe fluorescence polarization;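 active means inhibition above the mean of all tested compounds plus 3 SD, set per campaign, cut at about 14% in these data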;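 further: inhibitors block serine hydrolase probe labeling of LYPLA1 so polarization falls; 0% = enzyme with DMSO and 100% = wells lacking LYPLA1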
LYPLA2 inh: LYPLA2 (human) inhibition in PME1 counter-screen; recombinant LYPLA2, FP-Rh probe fluorescence polarization; inhibition, % at 5.9 µM; 320,000 compounds, 0.38% hits; O95372; AID 2177;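 active means inhibition above the screen-wide mean plus 3 SD, limit set per campaign, cut at about 26% in these data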;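 further: 0% = LYPLA2 with DMSO and 100% = wells lacking LYPLA2 enzyme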
Target sequence (O95372 whole entry, looked up): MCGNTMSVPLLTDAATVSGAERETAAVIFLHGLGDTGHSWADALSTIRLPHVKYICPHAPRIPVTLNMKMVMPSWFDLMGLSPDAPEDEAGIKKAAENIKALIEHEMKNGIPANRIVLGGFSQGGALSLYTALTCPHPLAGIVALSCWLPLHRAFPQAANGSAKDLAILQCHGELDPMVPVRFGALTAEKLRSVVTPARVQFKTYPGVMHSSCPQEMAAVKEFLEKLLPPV
PREPL inhibitor: inhibitors of human prolyl oligopeptidase-like enzyme PREPL; AID 2751; Q4J6C6; inhibition, % at 5.96 µM; 320,000 compounds, 0.68% hits; recombinant PREPL, fluorescence polarization activity-based probe; in the data active means inhibition above about 43%;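 further: 0% = enzyme with DMSO and 100% = wells lacking enzyme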
Fam108B counter: counter-screen for RBBP9 inhibitors: inhibitors of mouse Fam108B. recombinant Fam108B, FP-Rh probe fluorescence polarization. inhibition, % at 9.51 µM. 300,000 compounds, 0.33% hits;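 active means inhibition above the screen mean inhibition plus 3 SD, computed separately per campaign, cut at about 18% in these data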;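 further: inhibitors lower polarization as less probe binds the enzyme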
PME-1 primary: PME-1 (human) inhibition; Q9Y570; recombinant PME-1, FP-Rh probe fluorescence polarization; inhibition, % at 5.9 µM; 320,000 compounds, 0.53% hits; AID 2130;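 active means inhibition above the campaign mean of all compounds plus 3 SD, cut at about 26% in these data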;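 further: competitive labeling of PME-1 active site by serine hydrolase directed probe; 0% = PME-1 with DMSO and 100% = wells lacking PME-1 enzyme; inhibitors block probe labeling so polarization falls and inhibition rises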
Target sequence (Q9Y570 whole entry, looked up): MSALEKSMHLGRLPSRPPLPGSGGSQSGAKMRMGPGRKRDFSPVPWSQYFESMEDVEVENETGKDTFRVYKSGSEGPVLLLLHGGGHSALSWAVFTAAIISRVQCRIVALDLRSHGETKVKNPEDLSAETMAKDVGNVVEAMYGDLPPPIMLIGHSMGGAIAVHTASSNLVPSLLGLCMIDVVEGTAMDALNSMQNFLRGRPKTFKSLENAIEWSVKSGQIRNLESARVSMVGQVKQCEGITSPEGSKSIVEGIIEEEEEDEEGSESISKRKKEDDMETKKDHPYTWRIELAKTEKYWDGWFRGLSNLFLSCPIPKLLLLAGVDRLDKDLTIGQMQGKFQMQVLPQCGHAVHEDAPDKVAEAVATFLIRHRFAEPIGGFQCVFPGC
GSTO1 inh: GSTO1 inhibition, counter-screen for RBBP9 inhibitors. recombinant GSTO1, activity-based probe fluorescence polarization. inhibition, % at 5.96 µM. 300,000 compounds, 1.1% hits. AID 1974;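 active means inhibition above the campaign mean inhibition plus 3 SD, cut at about 35% in these data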;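 further: 0% = GSTO1-1 with DMSO and 100% = wells lacking GSTO1-1 enzyme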
Starred values were filed as active, the others as inactive; . = no result shown.

SMILES	LYPLA1 inh	LYPLA2 inh	PREPL inhibitor	Fam108B counter	PME-1 primary	GSTO1 inh
COc1cn(-c2ccccc2)nc1C(=O)OCC(=O)Nc1ccc(C)c(C)c1	0.6	5.8	18.7	.	2.8	.
CCCCC1=CC2=C(c3ccco3)C(=O)C(C)(OC(=O)c3ccc(OC)cc3)C(=O)C2=CN1CCCCO (centres undefined)	3.1	2.2	10.9	5.3	6.2	-2.7
CCOC(=O)C1C(=O)NC(N2CCCCC2)=NC1c1ccccc1 (centres undefined)	-2.8	-8.9	-3.6	-5.4	-4.3	7.5
CN(C)CCCNS(=O)(=O)c1ccc(N2CCC(c3ccc(Cl)cc3)=N2)cc1	10.6	3.8	70.3*	6.5	4.4	0.1
O=C(COC(=O)CCS(=O)(=O)c1ccc(F)cc1)NC1CCCCC1	0.2	3.6	17.3	.	0.3	.
CCCn1c(CNc2ccccc2O)nc2ccccc21	-2.5	2.8	27.6	11.8	5.2	34.8*
NC(=S)NNc1ccnc2cc(Cl)ccc12	-0.5	1.4	14.9	0.5	4.9	12.7
CC(C)(C)NC(=O)NC(=O)CN1CCCCCCC1	-3.0	-3.7	10.1	-7.1	-1.5	-14.5
Cc1ccc(C(=O)Sc2cccccc2=O)cc1	4.0	7.8	0.3	1.4	1.3	37.0*
CC(NC(=O)c1ccc(NC(=O)CC2SC(N3CCCC3)=NC2=O)cc1)c1ccc(F)cc1 (centres undefined)	-5.2	0.2	7.7	.	-0.2	.
COc1ccccc1NC(=O)c1cc2ccccc2o/c1=N\O	2.1	11.3	-1.8	-5.7	-2.7	-3.9
Cc1sc2nc(CSCC(=O)NC3(C#N)CCCCC3)[nH]c(=O)c2c1C	-2.0	-2.4	21.3	.	4.8	.
COc1ccc(/C=N/Nc2cc(C)nc(-n3nc(C)cc3C)n2)c(OC)c1	1.7	1.2	19.0	2.4	54.3*	3.9
COc1ccccc1N1CCN(C2CCCN(C(=O)Cn3cccn3)C2)CC1 (centres undefined)	1.2	0.8	3.7	0.2	1.9	-4.2
Cc1cc(C)c(C)c(OC(=O)c2sc(Cl)nc2C)c1	6.2	4.6	7.2	4.2	-5.0	36.1*
Cc1ccc(C)c(NC(=O)Cc2nc(CCl)cs2)c1	2.0	-1.0	-4.6	4.2	-3.4	95.3*
CC(=O)c1c(C)cc(C)c(CSc2nnc(-c3ccco3)o2)c1C	-1.5	3.1	0.6	-0.4	0.2	35.2*
CCC(=O)N1CCN=C1SCc1cccc(F)c1	-1.7	3.9	7.1	4.1	-1.1	2.3
COc1ccc(OC)c(/C=N/NC(=O)CCc2ccc(O)c(O)c2)c1	-1.6	-1.6	3.3	5.5	-7.0	36.0*
N#C/C(=C/c1ccc(N2CCOCC2)o1)c1ccc(Cl)cc1	5.2	6.2	34.4	21.0*	0.5	2.1
N#CCC(=O)c1ccccc1Oc1ccc(Cl)cc1	-3.7	3.5	8.7	1.3	40.5*	6.7
O=C(COc1ccccc1[N+](=O)[O-])N/N=C/c1ccc(OC(=O)c2ccco2)cc1	-6.3	-2.4	62.1*	-8.8	-6.3	2.8
COc1ccccc1/C=C/CN1CCSCC1	-1.5	0.8	-1.3	-6.0	-0.6	-8.8
O=C(NC(=S)NCC1CCCO1)C(c1ccccc1)c1ccccc1 (centres undefined)	0.0	4.1	-0.6	-4.5	-1.8	0.5
COc1ccc(CN(C)CC(=O)c2c(N)n(Cc3ccccc3)c(=O)n(C)c2=O)c(OC)c1	0.1	1.0	47.4*	-0.5	-2.9	2.8
SMILES	LYPLA1 inh	LYPLA2 inh	PREPL inhibitor	Fam108B counter	PME-1 primary	GSTO1 inh
CSc1ccc(NC(=O)C(C)N2CCN(C)CC2)cc1 (centres undefined)	3.1	5.8	1.6	0.1	0.0	-3.9
CC(C)c1ncc(C(O)c2cccc3ccccc23)n1C (centres undefined)	-2.2	-0.1	8.4	-1.9	-0.6	36.1*
Cc1ccc(NC(=O)c2ccc([N+](=O)[O-])s2)cc1S(=O)(=O)N1CCOCC1	.	.	15.6	.	.	.
O=C(CCNC(=O)c1ccc([N+](=O)[O-])cc1)NCc1ccco1	-1.4	-5.8	8.6	.	3.1	.
CN1CC=C2C(C#N)=C(N)C(C#N)(C#N)[C@H](c3cccc(Cl)c3)C2C1 (some centres undefined)	1.1	4.4	10.0	1.5	6.9	3.9
O=C(CCl)NCc1cc(-c2ccc(Cl)cc2)no1	1.6	7.0	-2.8	1.2	0.4	89.0*
COc1cc(/C=N/NC(=O)COc2ccccc2[N+](=O)[O-])ccc1OC(=O)c1ccco1	-1.1	1.3	100.5*	0.2	-3.9	4.7
CCOc1cc(/C=C/c2ccc3cccc([N+](=O)[O-])c3n2)cc(Cl)c1O	-3.8	1.6	21.4	16.2	27.2*	4.9
NC(=NCCc1ccccc1)NS(=O)(=O)c1ccccc1F	-4.0	-1.2	-13.0	0.0	-3.2	12.7
COc1ccc(N(C(=O)CCl)C(C(=O)NC2CCCCC2)c2cccnc2)cc1 (centres undefined)	3.9	7.0	6.6	0.2	3.6	98.3*
O=c1cc(N2CCCCC2)c(-c2ccccc2)nn1Cc1c(Cl)cccc1Cl	-3.6	1.9	6.2	-2.6	29.8*	2.3
Cc1cc(C)c(NC(=O)COC(=O)c2cccc3c2C(=O)c2ccccc2C3=O)c(C)c1	-5.4	2.3	26.0	9.7	46.4*	-2.6
Cc1nn(-c2ccccc2)c(C)c1/C=C/C(=O)OCC(=O)Nc1ccc(S(N)(=O)=O)cc1	-8.8	-9.7	4.6	.	-7.0	.
c1ccc(Nc2nc(-c3cccs3)cs2)nc1	8.6	2.7	13.2	1.9	15.1	1.2
CC(/C=C1\SC(=S)N(NC(=O)c2ccc(C)cc2)C1=O)=C\c1ccccc1	-14.1	-35.9	-16.1	-21.1	-30.8	-6.9
O=C(CSc1cccc2cccnc12)N/N=C/c1cccc(O)c1	-1.1	1.7	-1.0	-3.7	0.8	3.6
O=C(O)CCCNC(=O)Cc1ccccc1	4.1	-4.8	11.8	-4.0	2.6	3.0
Cc1cccc(C)c1NC(=O)COC(=O)c1ccccc1Nc1ccccc1	-3.3	-7.0	1.7	-3.0	-3.3	-5.8
COc1cccc2cc(C(=O)C3=C(O)C(=O)N(CCN4CCOCC4)C3c3ccc(Cl)cc3)oc12 (centres undefined)	-3.0	-6.4	15.4	1.5	2.4	11.0
CCC1CSC(=Nc2ccc(C)cc2)N1C(=O)CN1C(=O)NC2(CCCC2)C1=O (centres undefined)	4.0	9.2	-2.3	-1.6	3.8	0.7
CCCC(=O)NC(c1ccccc1Cl)c1c(O)ccc2ccccc12 (centres undefined)	-0.3	-5.6	2.0	-0.2	60.5*	0.8
CCN(CC(=O)Nc1ccc(NC(C)=O)cc1)C(=O)CSc1ncnc2sc(C)c(C)c12	0.8	2.8	16.4	0.8	-2.3	11.3
